Screening results deposited in PubChem by several laboratories.
Hits are enriched below; roughly 1.2% of the tested compounds scored in any of these assays.
HUVEC tox TNFa – HUVEC cytotoxicity counter-screen, TNF alpha stimulated; HUVEC TNFalpha-stimulated, Hoechst cell count, imaging; 93,000 tested, 0.17% active; cell count reduction, % at 2 µM;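 active = cell count reduction exceeding the screen mean by over 5 SD, scaled to untreated wells per plate, cut at about 78% in these data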;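 note: cells counted after 24 h of TNF alpha exposure following the 1 h pretreatment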
F-actin modifier – alters cytoskeleton assembly in HUVEC cells | AID 836 | HUVEC TNFa F-actin phalloidin imaging, high content | inhibition, % at 2 µM | 91,000 tested, 0.18% active;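 active = inhibition above the batch mean plus 3 SD and confirmed as a hit by visual image inspection, cut at about 30% in these data, passing the limit was not always enough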
E-sel TNF inh – TNF alpha driven E-selectin expression inhibition. HUVEC TNFa-induced E-selectin immunofluorescence, high content. inhibition, % at 2 µM. 120,000 tested, 0.71% active. AID 1246;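 active = inhibition above the batch mean plus 3 SD, and confirmed as a hit on visual image review, cut at about 43% in these data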
Phagocytosis inh – blocks phagocytosis by macrophages. J774A.1 macrophage IgG-bead phagocytosis, imaging. AID 1029. inhibition, % at 5 µM. 110,000 tested, 0.07% active;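 active = inhibition above the mean of the plate negative controls plus 5 SD, cut at about 13% in these data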;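 note: phagocytic index as fraction of beads internalized from green versus red external bead signal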
VCAM1 TNFa inh – reduces TNF alpha induced VCAM1 expression in HUVEC | AID 802 | HUVEC TNFa-induced VCAM-1 immunofluorescence, high-content imaging | 95,000 tested, 0.48% active | inhibition, % at 2 µM;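 active = inhibition above the batch mean plus 3 SD, with images confirmed as a hit by eye, cut at about 37% in these data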
SDO1 yeast rescue – compounds rescuing growth of sdo1-depleted yeast, bone marrow failure model; S. cerevisiae sdo1-depleted JHY4D growth rescue, OD600 30 h; hits give high values; pdr5 snq2 efflux-pump mutant strain; z-score at 10 µM; 140,000 tested, 0.21% active; AID 817;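 active = z-score above 3 at both the 24 hr and the 30 hr optical density reads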
Numbers stand for hits; n = inactive; u = inconclusive; x = no result given; [ ] = dose if it differs, or a comment.

SMILES	HUVEC tox TNFa	F-actin modifier	E-sel TNF inh	Phagocytosis inh	VCAM1 TNFa inh	SDO1 yeast rescue
COCCNC(=O)Cn1cc(/C=N/NC(=O)c2ccc(Oc3ccc(O)cc3)cc2)c2ccccc21	x	x	n	x	x	x
C=CCN1C(=O)/C(=C2/Sc3ccccc3N2CCCS(=O)(=O)O)SC1=S	n	65	n	n	n	n
Cc1nc2ccccc2c(=O)n1/N=C/c1ccc(O)cc1	n	n	65.7	x	n	n
O=C(NCCN1C(=O)CSC1=O)c1ccccc1	n	n	69	n	n	n
COc1ccc(C(C(=O)NC2CCCCC2)N(C(=O)CCl)c2cccc(Cl)c2)cc1 (centres undefined)	x	x	n	n	x	n
CCC1(c2ccc(F)cc2)NC(=O)N(CC(=O)Nc2cc(S(=O)(=O)N(C)C)ccc2Cl)C1=O (centres undefined)	x	x	n	x	x	x
O=c1cnnc(NCc2ccccc2)[nH]1	n	n	n	n	n	n
CCc1nc2oc3ccccc3c(=O)c2c(=O)n1CCOC	97	n	x	n	87	n
COc1ccc2[nH]c(=O)c(CN(Cc3ccc4c(c3)OCO4)C(C)=O)cc2c1	n	36	n	n	n	n
COc1ccc(S(=O)(=O)N2CCCC2C(=O)Nc2ccc(C)cc2)cc1 (centres undefined)	n	n	n	n	97	n
Cc1ccc(-c2cc3cccc[n+]3cc2-c2ccc(C)cc2)cc1	x	x	x	n	x	n
COc1ccc(NC(C)=O)cc1NC(=O)c1ccc2ccccc2c1	x	x	n	x	x	x
CCC(C)(C(=O)NC1CCCCC1)N(Cc1cccs1)C(=O)c1ccc(=O)[nH]c1 (centres undefined)	x	x	x	n	x	n
Nc1c(C(=O)NCC2CCCO2)sc2nc3c(c(-c4ccco4)c12)CC/C3=C\c1ccco1 (centres undefined)	x	x	x	n	x	n
CCCOC(=O)c1ccc(Cl)c(NC(=O)c2ccc(-c3ccccc3)cc2)c1	n	n	99.9	x	n	n
O=C(N/N=C/c1cccs1)c1n[nH]c2c1CCC2	x	x	x	n	x	n
Cc1ccc(CN2CCN(Cc3ccc4cc(F)ccc4n3)CC2CCO)o1 (centres undefined)	x	x	n	x	x	x
CN(C)c1ccc(NC(=O)COC(=O)Cn2nnc3ccccc32)cc1	x	x	89	n	x	n
Cc1ccc(C(=O)CSc2nsc(C)c2C#N)cc1	n	74	n	n	n	n
O=C1N=C(N2CCCC2)CN1c1ccccc1	x	x	n	n	x	n
O=C1CCSc2cccc3cccc(c23)N1	83.5	n	x	n	90.2	n
COc1cc(/C=C/C(=O)OCC(=O)N2CCC(Cc3ccccc3)CC2)ccc1O	x	x	n	n	x	n
O=C1CC(N(Cc2cccs2)C(=O)Nc2ccccc2)C(=O)N1c1ccc(Cl)cc1 (centres undefined)	x	x	70	n	x	n
Oc1ccc(N2CCN(c3ncnc4sc5c(c34)CCC5)CC2)cc1	n	n	x	n	86	n
CCN(CC)S(=O)(=O)c1ccc(NC(=O)C(C)N(c2ccc(OC)cc2)S(C)(=O)=O)cc1 (centres undefined)	100.0	u	n	n	u	n
SMILES	HUVEC tox TNFa	F-actin modifier	E-sel TNF inh	Phagocytosis inh	VCAM1 TNFa inh	SDO1 yeast rescue
COc1cc(C(=O)N2CCN(c3cc(Cl)ccc3Cl)CC2)cc(OC)c1OC	n	n	x	n	58	n
COc1ccc(C2CC(c3ccccc3)=NN2C(=O)COC(=O)C2(C)CC2(Cl)Cl)cc1 (centres undefined)	x	x	n	x	x	x
CC(C)CCSc1nc2[nH]ncc2c(=O)[nH]1	x	x	n	x	x	x
COc1ccc(CN(C(=S)Nc2ccccc2)C2CC(=O)N(c3ccc(Cl)cc3)C2=O)cc1 (centres undefined)	n	n	n	x	n	n
CCOc1ccc(/C=N/Nc2cc(=O)n(C)c(=O)n2C)cc1	x	x	x	n	x	n
COc1ccc(/C=C2\CC/C(=C\c3ccc(OC)c(OC)c3)C2=O)cc1OC	x	x	x	n	x	n
CCOc1cc(CN2CCCCC2)ccc1OC	n	n	n	n	n	n
O=C(N/N=C/C(Br)=C/c1ccccc1)c1n[nH]c2c1CCC2	n	n	x	n	91	n
C=CCn1c(SCc2c(C)noc2C)nc2cc(C(=O)O)ccc2c1=O	x	x	n	x	x	n
CCOc1cc(/C=N\Nc2ccc([N+](=O)[O-])cc2)ccc1OCC(=O)Nc1ccc(C)c(C)c1	n	n	n	x	n	n
CCOc1ccc2nc(C)cc(Nc3ccc4c(c3)OCCO4)c2c1	n	68	n	x	n	n
Cc1ccc(C(=O)Oc2cc(-c3ccccc3)no2)cc1	n	n	n	n	n	n
Cc1ccc(C(NC(=O)NC(C)c2ccccc2)C(Cl)(Cl)Cl)cc1F (centres undefined)	x	x	n	n	x	n
O=C(CCN1C(=O)CSC1=O)Nc1ccccc1	n	n	n	n	n	n
CC(=O)c1ccc(NC(=S)N2CC(C)CC(C)C2)cc1 (centres undefined)	x	x	77	n	x	n
COc1ccc(C2C/C(=N\O)C(C)(C)O2)cc1 (centres undefined)	n	n	x	n	n	n
Cc1cccc(NC(=O)Cn2nc(C(F)(F)F)cc2C2CC2)c1	n	40	n	x	n	n
CCOC(=O)N1CCN(C(=O)CSc2ccc(-c3cccnc3)nn2)CC1	x	x	n	x	x	x
COc1cc(/C=C/C(=O)OCC(=O)N2CCc3ccccc3C2)ccc1O	x	x	n	66[artifact]	x	n
O=C(O)c1cccc(NCc2ccncc2)c1	n	n	n	n	n	n
Cc1ccc(C(=O)Nc2ccc(O)cc2C(=O)O)cc1	n	n	61	n	n	n
CCOC(=O)/C(C#N)=C1/C=Cc2ccccc2N1CC	x	x	53	n	x	n
Cc1ccc(/C=C/C(=O)O)cc1S(=O)(=O)NCCO	n	n	54	n	n	n
CC(=O)c1cccc(NC(=O)c2cc(C(C)C)on2)c1	n	n	x	n	n	n
COc1cc(/C=N/Nc2snc(SC)c2C#N)ccc1O	n	n	x	x	43.3	n
Cc1nn(-c2ccccc2)c(Cl)c1CN(C(=O)CCl)c1cccc2ccccc12	x	x	96	n	x	n
O=C(CSc1nc2c(c(=O)n1-c1ccc(F)cc1)SCC2)N1CCCC1	n	x	x	x	n	n
CC(C)Oc1ccc(/C=N/NC(=O)C(CSCc2ccccc2)NC(=O)c2ccc([N+](=O)[O-])cc2)cc1 (centres undefined)	n	n	96	x	n	n
